One may read the ΔTm as the change in melting temperature against a reference sample.

Experimental findings from ChEMBL document CHEMBL5308504, “Tm Shift (DSF) assay results for EUbOPEN Chemogenomics Library” (2023) are described below.

Several values for one entry are separate records, joined by “and”; a condition that tells them apart may be missing. Equal values may be shown once.

Common to all, as to conditions: Compound concentration 20.0 uM, Protein concentration 2.0 uM, Result type QC Liability
The target in test [1] is Tyrosine-protein kinase ABL1 (Homo sapiens) (UniProt P00519).
Chain of Tyrosine-protein kinase ABL1 (Homo sapiens) (P00519 whole entry): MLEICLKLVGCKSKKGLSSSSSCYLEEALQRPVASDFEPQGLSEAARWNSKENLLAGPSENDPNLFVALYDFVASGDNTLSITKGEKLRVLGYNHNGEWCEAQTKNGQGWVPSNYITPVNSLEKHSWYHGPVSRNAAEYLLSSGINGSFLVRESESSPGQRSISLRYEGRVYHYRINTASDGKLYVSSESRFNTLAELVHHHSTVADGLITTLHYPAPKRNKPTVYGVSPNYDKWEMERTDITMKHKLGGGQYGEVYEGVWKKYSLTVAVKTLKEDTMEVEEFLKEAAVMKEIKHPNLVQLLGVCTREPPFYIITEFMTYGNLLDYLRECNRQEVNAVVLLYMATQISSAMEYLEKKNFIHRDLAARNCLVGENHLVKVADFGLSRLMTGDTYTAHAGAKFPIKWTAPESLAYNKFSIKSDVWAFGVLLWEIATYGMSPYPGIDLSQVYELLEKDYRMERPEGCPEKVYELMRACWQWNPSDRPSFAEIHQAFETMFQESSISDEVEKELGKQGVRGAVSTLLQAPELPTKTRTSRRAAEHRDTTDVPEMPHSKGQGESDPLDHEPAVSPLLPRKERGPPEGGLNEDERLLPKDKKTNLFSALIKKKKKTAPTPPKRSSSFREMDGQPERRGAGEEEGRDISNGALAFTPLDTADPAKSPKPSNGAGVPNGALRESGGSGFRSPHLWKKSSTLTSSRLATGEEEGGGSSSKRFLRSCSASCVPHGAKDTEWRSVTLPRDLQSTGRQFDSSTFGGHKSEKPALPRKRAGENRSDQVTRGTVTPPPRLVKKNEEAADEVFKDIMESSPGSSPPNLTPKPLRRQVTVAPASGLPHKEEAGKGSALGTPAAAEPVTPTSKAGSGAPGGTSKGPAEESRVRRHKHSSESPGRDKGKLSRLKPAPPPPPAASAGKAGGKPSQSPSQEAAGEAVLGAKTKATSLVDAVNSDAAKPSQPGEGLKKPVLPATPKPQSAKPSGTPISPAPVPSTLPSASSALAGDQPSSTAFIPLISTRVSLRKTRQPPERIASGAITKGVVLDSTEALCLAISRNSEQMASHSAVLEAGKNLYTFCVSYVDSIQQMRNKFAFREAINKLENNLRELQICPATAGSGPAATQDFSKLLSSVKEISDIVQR
The target of test [2] is Cyclin-dependent kinase 2 (Homo sapiens) (UniProt P24941).
The target of test [3] is Casein kinase I isoform delta (Homo sapiens) (UniProt P48730).
Chain of Casein kinase I isoform delta (Homo sapiens) (P48730 whole entry, looked up, canonical isoform): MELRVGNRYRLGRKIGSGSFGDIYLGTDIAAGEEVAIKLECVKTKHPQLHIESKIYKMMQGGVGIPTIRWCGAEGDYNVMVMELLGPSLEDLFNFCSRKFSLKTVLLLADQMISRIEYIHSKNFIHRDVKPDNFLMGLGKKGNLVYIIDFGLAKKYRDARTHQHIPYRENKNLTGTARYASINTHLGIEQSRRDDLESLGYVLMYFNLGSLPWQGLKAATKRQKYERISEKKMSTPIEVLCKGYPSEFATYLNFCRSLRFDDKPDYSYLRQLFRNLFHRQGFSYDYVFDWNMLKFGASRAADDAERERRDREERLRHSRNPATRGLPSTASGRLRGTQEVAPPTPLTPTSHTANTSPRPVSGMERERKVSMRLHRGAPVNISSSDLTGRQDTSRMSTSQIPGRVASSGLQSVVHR
The target of test [4] is Glycogen synthase kinase-3 beta (Homo sapiens) (UniProt P49841).
Chain of Glycogen synthase kinase-3 beta (Homo sapiens) (P49841 whole entry, looked up): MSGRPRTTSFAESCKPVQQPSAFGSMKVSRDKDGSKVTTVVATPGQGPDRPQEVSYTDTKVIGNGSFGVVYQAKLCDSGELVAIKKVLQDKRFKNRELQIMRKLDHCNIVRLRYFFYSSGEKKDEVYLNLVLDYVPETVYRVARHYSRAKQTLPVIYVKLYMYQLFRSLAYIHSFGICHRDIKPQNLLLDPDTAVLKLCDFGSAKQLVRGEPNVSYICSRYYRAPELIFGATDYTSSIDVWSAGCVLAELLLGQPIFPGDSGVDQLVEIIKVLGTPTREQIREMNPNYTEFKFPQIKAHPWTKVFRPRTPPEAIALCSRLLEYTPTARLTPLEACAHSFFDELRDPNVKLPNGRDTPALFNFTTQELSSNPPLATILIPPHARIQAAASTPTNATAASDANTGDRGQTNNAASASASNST
For test [5], the target named is Mitogen-activated protein kinase 1 (Homo sapiens) (UniProt P28482).
Chain of Mitogen-activated protein kinase 1 (Homo sapiens) (P28482 whole entry): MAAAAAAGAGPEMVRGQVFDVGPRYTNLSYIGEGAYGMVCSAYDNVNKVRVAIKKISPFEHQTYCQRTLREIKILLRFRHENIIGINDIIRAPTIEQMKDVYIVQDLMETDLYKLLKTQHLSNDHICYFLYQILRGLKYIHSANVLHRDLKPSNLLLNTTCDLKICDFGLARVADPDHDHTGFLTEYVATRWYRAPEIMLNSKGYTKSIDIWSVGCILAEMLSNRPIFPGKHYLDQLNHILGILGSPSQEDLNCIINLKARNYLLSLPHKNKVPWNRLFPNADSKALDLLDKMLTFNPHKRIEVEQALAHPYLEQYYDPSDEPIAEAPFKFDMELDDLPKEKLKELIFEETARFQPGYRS
In test [6] the target is T1, Aurora kinase A (Homo sapiens) (UniProt O14965).
T1 sequence (whole entry): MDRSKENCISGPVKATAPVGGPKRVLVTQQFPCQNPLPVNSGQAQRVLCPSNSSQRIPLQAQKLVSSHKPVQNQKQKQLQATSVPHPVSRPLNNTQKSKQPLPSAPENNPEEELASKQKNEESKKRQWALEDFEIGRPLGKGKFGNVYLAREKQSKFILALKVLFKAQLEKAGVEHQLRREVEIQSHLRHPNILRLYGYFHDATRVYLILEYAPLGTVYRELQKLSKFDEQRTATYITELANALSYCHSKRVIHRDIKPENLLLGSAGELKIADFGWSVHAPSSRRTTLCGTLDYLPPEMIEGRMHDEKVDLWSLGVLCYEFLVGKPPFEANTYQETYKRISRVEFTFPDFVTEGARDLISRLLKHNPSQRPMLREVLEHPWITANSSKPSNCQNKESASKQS

In the case of `COCc1c(-c2cc3cc(C)cc(OC)c3s2)c2c(N)ncnn2c1CN[C@@H]1CCNC1=O`, the shift in melting temperature (ΔTm) in test [1] is 2.45 °C; in test [2] it was 0.59 °C; in test [3], 0.29 °C; in test [4], -0.7 °C; in test [5], 0.28 °C; in test [6], 3.49 °C.
Take `COc1cc(-c2cc([C@H](O)C3CC3)n3ncnc(N)c23)ccc1CO`: the ΔTm in test [1] came to 9.08 °C; in test [2], 0.4 °C; in test [3] it was 4.52 °C; in test [4], 0.91 °C; in test [5], 0.82 °C; in test [6], 1.06 °C.
Regarding `Nc1nccc(-c2c(-c3ccc(F)cc3)ncn2C2CCN(Cc3ccon3)CC2)n1`, the shift in melting temperature (ΔTm) in test [1] is 0.7 °C; in test [2], 0.23 °C; in test [3], 10.1 °C; in test [4] it was 6.87 °C; in test [5], 0.36 °C; in test [6], -0.88 °C.
Regarding `Cc1ccc(NC(=O)c2ccc3c(c2)OCCO3)cc1NC(=O)c1ccc2nc(OCCN3CCCC3)ccc2c1`, the shift in melting temperature (ΔTm) was 2.56 °C in test [1]; 1.06 °C in test [2]; 1.91 °C in test [3]; 0.36 °C in test [4]; 0.33 °C in test [5]; -0.43 °C in test [6].
As for `NC(=O)c1ccccc1Nc1nc(-c2ccc(N3CCOCC3)cc2)cc2ncccc12`, the ΔTm turned out to be 7.91 °C in test [1]; 1.53 °C in test [2]; 3.01 °C in test [3]; 2.43 °C in test [4]; 0.67 °C in test [5]; 10.1 °C in test [6].
As to `CN(CC(=O)Nc1ccc(F)c(F)c1F)C(=O)c1ccc2c(c1)OCCO2`, the thermal shift (ΔTm) is 0.3 °C in test [1]; 0.89 °C in test [2]; 0.08 °C in test [3]; -0.75 °C in test [4]; 0.49 °C in test [5]; -0.17 °C in test [6].
For the compound `CCO[C@@H](Cc1ccc(OCCc2ccc(OS(C)(=O)=O)cc2)cc1)C(=O)O`, the ΔTm in test [1] is 0.03 °C; in test [2] it was 0.41 °C; in test [3] it was -0.31 °C; in test [4], -0.58 °C; in test [5], 0.21 °C; in test [6], 0.09 °C.
On to `CN[C@@H](C)C(=O)N[C@H](C(=O)N1CCC[C@H]1C(=O)Nc1sc(-c2ncco2)nc1-c1ccccc1)C1CCCCC1`, for which the shift in melting temperature (ΔTm) in test [1] was 0.05 °C; in test [2], -0.21 °C; in test [3] it was -0.13 °C; in test [4] it was -0.9 °C; in test [5], 0.08 °C; in test [6], -0.03 °C.
Take `Cc1cc(OC2CCS(=O)(=O)CC2)cc(C)c1-c1cccc(COc2ccc(CCC(=O)O)c(F)c2)c1`: the thermal shift (ΔTm) in test [1] is -0.51 °C; in test [2] it was -2.34 °C; in test [3] it was 0.59 °C; in test [4], -4.55 °C; in test [5], -0.4 °C; in test [6], -1.9 °C.
Turning to `CNc1nc(Nc2ccc(C(=O)N3CCOCC3)cc2OC)ncc1Cl`, the ΔTm in test [1] was 0.4 °C; in test [2], 0.09 °C; in test [3] it was -0.01 °C; in test [4], -0.95 °C; in test [5] it was 0.36 °C; in test [6], 3.14 °C.
With `Nc1nc(-c2nn(Cc3ccccc3F)c3ncccc23)ncc1C1CC1`, the ΔTm is 0.84 °C in test [1]; 0.56 °C in test [2]; 0.44 °C in test [3]; -0.21 °C in test [4]; 0.15 °C in test [5]; 0.14 °C in test [6].
`Cc1cc(S(=O)(=O)N2CC(C)(C)c3cc(-c4ccc(C(F)(F)F)cc4)ccc32)ccc1OCC(=O)O`: the thermal shift (ΔTm) is 0 °C in test [1]; -2.88 °C in test [2]; -0.16 °C in test [3]; -5.32 °C in test [4]; -9.76 °C in test [5]; -1.56 °C in test [6].
For `CC(C)NC(=O)[C@H]1CCC[C@H]1Nc1nc(Nc2ccc(C(=O)N(C)C3CCN(C)CC3)cc2)ncc1Cl`, the ΔTm in test [1] is 10.3 °C and 6.45 °C; in test [2], 1.23 °C and 1.13 °C; in test [3], 0.47 °C and 0.12 °C; in test [4], 0.76 °C and -0.38 °C; in test [5], 0.47 °C and 0.79 °C; in test [6] it was 15.7 °C and 14.3 °C.
Regarding `Cc1c(CCC(=O)O)cccc1NC(=O)[C@@H](c1ccc(-c2cncc(Cl)c2)c(F)c1)C1CCCC1`, the ΔTm in test [1] is 1.34 °C; in test [2] it was -0.35 °C; in test [3] it was -0.06 °C; in test [4], 0.61 °C; in test [5] it was -0.61 °C; in test [6], 4.78 °C.
In the case of `NCCCc1c(C(=O)O)[nH]c2ccc(C(=O)Nc3ccccc3)cc12`, the thermal shift (ΔTm) in test [1] was 0.08 °C; in test [2], 0.25 °C; in test [3], 0.53 °C; in test [4] it was -0.39 °C; in test [5], 0.25 °C; in test [6] it was -1.5 °C.
With `O=C(O)/C=C/c1ccc(Cn2ccnc2)cc1`, the shift in melting temperature (ΔTm) came out at 0.1 °C in test [1]; 0.39 °C in test [2]; 0.22 °C in test [3]; 0.69 °C in test [4]; 0.29 °C in test [5]; 0.06 °C in test [6].
As for `Cc1cc(-c2ccnc(Nc3cnn(C)c3)n2)ccc1CNC(=O)N1CC(OC(C)C)C1`, the ΔTm was 6.49 °C in test [1]; 1.31 °C in test [2]; 0.77 °C in test [3]; 0.38 °C in test [4]; 0.39 °C in test [5]; 8.06 °C in test [6].
On to `CNC(=O)COc1cc2cc(Nc3nc(N4CCC(C(=O)N(C)C)CC4)ncc3Cl)cc(OC)c2n(C)c1=O`, for which the ΔTm in test [1] is -0.18 °C; in test [2], -0.4 °C; in test [3] it was 0.17 °C; in test [4], -0.71 °C; in test [5] it was 0.01 °C; in test [6], -0.26 °C.
Take `N[C@@H]1CCCN(c2c(/C=C3\SC(=O)NC3=O)cccc2-c2ccccc2)C1`: the shift in melting temperature (ΔTm) is -0.18 °C in test [1]; 2.37 °C in test [2]; 0.88 °C in test [3]; 3.72 °C in test [4]; 0.64 °C in test [5]; -0.48 °C in test [6].
For `Cc1sc(C(=O)c2cncnc2N[C@@H]2C[C@H](COS(N)(=O)=O)[C@@H](O)C2)cc1[C@@H]1NCCc2ccc(Cl)cc21`, the ΔTm in test [1] is 0.37 °C; in test [2], 0.66 °C; in test [3], -0.59 °C; in test [4] it was 0.3 °C; in test [5] it was -0.53 °C; in test [6], -0.27 °C.
As to `COc1cc(C(=O)NCCOCCOCCOCC(=O)N[C@H](C(=O)N2C[C@@H](O)C[C@H]2C(=O)NCc2ccc(-c3scnc3C)cc2)C(C)(C)C)ccc1Nc1ncc(C(F)(F)F)c(Oc2cccc3c2C(=O)CC3)n1`, the ΔTm is -2.56 °C in test [1]; -4.04 °C in test [2]; 0.94 °C in test [3]; 0 °C in test [4]; 0.73 °C in test [5]; 0.94 °C in test [6].
As for `Cc1nc2c(cc1F)c(-c1nnc3c(n1)NC(=O)C3(C)C)nn2Cc1cccc(F)c1F`, the ΔTm in test [1] is 0.8 °C; in test [2], 0.74 °C; in test [3] it was 0.12 °C; in test [4], -0.14 °C; in test [5] it was 0.44 °C; in test [6], -0.06 °C.
As for `CC(C)(O)CNC(=O)N1C(=O)N(c2cccc(C(F)(F)F)c2)C2=C(C(=O)CC2)[C@H]1c1ccc(C#N)cc1`, the ΔTm in test [1] was 0.05 °C; in test [2] it was 0.79 °C; in test [3] it was 0.12 °C; in test [4], 0.33 °C; in test [5], -0.03 °C; in test [6] it was 0.08 °C.
Regarding `COCc1nc2cnc3cc(-c4c(C)noc4C)c(OC[C@H]4CCNC4)cc3c2n1[C@H](C)c1ccccc1`, the thermal shift (ΔTm) was 0.08 °C in test [1]; 0.87 °C in test [2]; 0.07 °C in test [3]; -0.83 °C in test [4]; 0.35 °C in test [5]; -0.39 °C in test [6].
Turning to `COc1ccccc1Nc1nc(-c2nn(Cc3c(F)cc(OCCCO)cc3F)c3ccccc23)ncc1OC`, the ΔTm in test [1] was 0.26 °C; in test [2], -0.43 °C; in test [3], -0.21 °C; in test [4], -0.64 °C; in test [5], 0.16 °C; in test [6], -0.7 °C.
